The results in this text go back to PubChem BioAssay (NCATS).

The nature of experiment [1]: qHTS profiling of the MIPE4 collection as inhibitors of Plasmodium falciparum (3D7) proliferation (AID 743344).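 Also: scaled between DMSO vehicle wells and 0.29 µM artemisinin as full inhibition.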 The following applies: P. falciparum 3D7 in erythrocytes, SYBR Green DNA fluorescence, 72 h; at 28.5 µM unless noted. The gist of the method:
(§1)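 Parasite DNA was quantified by SYBR Green I fluorescence (ex 485, em 535 nm) after overnight lysis in saponin/Triton buffer at room temperature. Cultures at 0.3% parasitemia and 2.5% hematocrit were first exposed to compound for 72 h at 37 C; signals were normalised to artemisinin (0.29 uM) and vehicle wells.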

Experiment [2] is described as follows: qHTS profiling of the MIPE4 collection as inhibitors of Plasmodium falciparum (DD2) proliferation (AID 743345). To be noted: P. falciparum Dd2 in erythrocytes, SYBR Green DNA, 72 h; at 28.5 µM unless noted. In short, it runs like this:
as §1
A general note: Quantitative high-throughput screening tests each substance at several concentrations.

A short description of experiment [3]: qHTS profiling of the MIPE4 collection as inhibitors of Plasmodium falciparum (DD2) proliferation (Rep 2) (AID 743346). To be noted: P. falciparum Dd2 in erythrocytes, SYBR Green DNA, 72 h; at 28.5 µM unless noted. In short, it runs like this: as §1
The nature of experiment [4]: qHTS profiling of the MIPE4 collection as inhibitors of Plasmodium falciparum (HB3) proliferation (AID 743347).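 Also: plate controls were DMSO vehicle wells for no effect and artemisinin wells for full effect.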 The following applies: P. falciparum HB3 in erythrocytes, SYBR Green DNA, 72 h; at 28.5 µM unless noted. The gist of the method:
as §1

Turning to `C#C[C@]1(O)CC[C@@H]2[C@@H]3CCc4cc(O)ccc4[C@H]3CC[C@@]21C`, the parasite growth, % of DMSO control in experiment [1] is 75.9%. Besides, in experiment [2], the parasite growth remaining, % of DMSO control (lower = more inhibition) was found to be 90.7%. Further, the parasite growth, % of control (lower = inhibition) in experiment [3] was 54.7%. For the same compound, in experiment [4], the growth, % of control was 89.8%.

With `O=c1[nH]c(=O)n([C@H]2C[C@@H](O)[C@@H](CO)O2)cc1F`, the parasite growth, % of DMSO control in experiment [1] came to 183%. Besides, in experiment [2], the parasite growth remaining, % of DMSO control (lower = more inhibition) was found to be 79.8%. Besides, the parasite growth, % of control (lower = inhibition) in experiment [3] amounted to 58.8%. Further, the growth, % of control in experiment [4] turned out to be 138%.

Turning to `O=C(Nc1cccc(Nc2ncc(Br)c(NCCc3cnc[nH]3)n2)c1)N1CCCC1`, in experiment [1], the parasite growth, % of DMSO control came to 7.42%. Also, in experiment [2], the parasite growth remaining, % of DMSO control (lower = more inhibition) was found to be 13.6%. The parasite growth, % of control (lower = inhibition) in experiment [3] came out at 17.4%. Also, the growth, % of control in experiment [4] came to 3.84%.

For `CC(=CC(=O)Nc1ccccc1C(=O)O)c1ccc2ccccc2c1`, the parasite growth, % of DMSO control in experiment [1] worked out at 383%. Further, in experiment [2], the parasite growth remaining, % of DMSO control (lower = more inhibition) worked out at 110%. Also, the parasite growth, % of control (lower = inhibition) in experiment [3] amounted to 133%. Further, the growth, % of control in experiment [4] is 674%.

Turning to `CN(CC(=O)N(Cc1ccc(C2CCCCC2)cc1)c1ccc(C(=O)O)c(O)c1)S(=O)(=O)c1c(F)c(F)c(F)c(F)c1F`, in experiment [1], the parasite growth, % of DMSO control is 51%. Moreover, in experiment [2], the parasite growth remaining, % of DMSO control (lower = more inhibition) was found to be 95.9%. Also, the parasite growth, % of control (lower = inhibition) in experiment [3] turned out to be 53.5%. In experiment [4], the growth, % of control stood at 27.9%.

Compound `CNC(=O)c1cccc(-c2ccc3c(N4CCOC[C@H]4C)nc(N4CCOC[C@H]4C)nc3n2)c1` showed a parasite growth, % of DMSO control in experiment [1] of 8.56%. Moreover, the parasite growth remaining, % of DMSO control (lower = more inhibition) in experiment [2] came out at 17.5%. In addition, the parasite growth, % of control (lower = inhibition) in experiment [3] was 9.01%. Also, the growth, % of control in experiment [4] worked out at 5.12%.

The compound `O=C(O)C[C@H](O)C[C@H](O)C=Cc1c(C2CC2)nc2ccccc2c1-c1ccc(F)cc1` registered a parasite growth, % of DMSO control in experiment [1] of 94%. Moreover, in experiment [2], the parasite growth remaining, % of DMSO control (lower = more inhibition) was found to be 92.7%. The parasite growth, % of control (lower = inhibition) in experiment [3] is 67%. In experiment [4], this compound showed a growth, % of control of 86.6%.

The compound `Nc1nc(N)c2nc(-c3cccc(O)c3)c(-c3cccc(O)c3)nc2n1` gave a parasite growth, % of DMSO control in experiment [1] of 15.5%. The parasite growth remaining, % of DMSO control (lower = more inhibition) in experiment [2] was determined as 10.5%. For the same compound, the parasite growth, % of control (lower = inhibition) in experiment [3] came to 26.2%. Besides, the growth, % of control in experiment [4] is 11%.

Compound `CC(=O)OC[C@@H]1O[C@@H](n2ccc(=O)[nH]c2=O)[C@H](OC(C)=O)[C@H]1OC(C)=O` gave a parasite growth, % of DMSO control in experiment [1] of 158%. The parasite growth remaining, % of DMSO control (lower = more inhibition) in experiment [2] is 115%. For the same compound, the parasite growth, % of control (lower = inhibition) in experiment [3] was 141%. Besides, the growth, % of control in experiment [4] was determined as 250%.

For the compound `CCOC(=O)N1CCN([N+]([O-])=NOc2ccc([N+](=O)[O-])cc2C#N)CC1`, in experiment [1], the parasite growth, % of DMSO control stood at 10.5%. Further, the parasite growth remaining, % of DMSO control (lower = more inhibition) in experiment [2] amounted to 23.5%. The parasite growth, % of control (lower = inhibition) in experiment [3] was 17.1%. In experiment [4], the growth, % of control came out at 19.1%.

In the case of `C=CC(=O)Nc1cc(NC(=O)c2ccc(C)c(NC(=O)c3ccno3)c2)cc(C(F)(F)F)c1`, in experiment [1], the parasite growth, % of DMSO control turned out to be 34%. In addition, the parasite growth remaining, % of DMSO control (lower = more inhibition) in experiment [2] came out at 52.8%. The parasite growth, % of control (lower = inhibition) in experiment [3] came out at 57.2%. In experiment [4], this compound registered a growth, % of control of 22.8%.

`O=S(=O)(O)CCSSCCS(=O)(=O)O`: in experiment [1], the parasite growth, % of DMSO control stood at 79.5%. Moreover, the parasite growth remaining, % of DMSO control (lower = more inhibition) in experiment [2] worked out at 89%. For the same compound, the parasite growth, % of control (lower = inhibition) in experiment [3] was determined as 69.9%. The growth, % of control in experiment [4] is 76%.

Regarding `COc1cc(C)c(C=CC(C)=CC=CC(C)=CC(=O)O)c(C)c1C`, the parasite growth, % of DMSO control in experiment [1] came out at 85.8%. Moreover, the parasite growth remaining, % of DMSO control (lower = more inhibition) in experiment [2] amounted to 115%. Besides, the parasite growth, % of control (lower = inhibition) in experiment [3] was determined as 85.9%. This compound displayed a growth, % of control in experiment [4] of 83.1%.

With `CN[C@@H]1C[C@H]2O[C@@](C)([C@H]1OC)n1c3ccccc3c3c4c(c5c6ccccc6n2c5c31)C(=O)N[C@H]4O`, the parasite growth, % of DMSO control in experiment [1] amounted to 5.29%. In addition, the parasite growth remaining, % of DMSO control (lower = more inhibition) in experiment [2] was determined as 6.48%. Also, the parasite growth, % of control (lower = inhibition) in experiment [3] was determined as 14.9%. Further, the growth, % of control in experiment [4] was found to be 3.74%.

Consider `CCNC(=O)c1cc2c(-c3cc(OCCN4CCCC4)c(Cl)cc3Cl)nc(N)nc2s1`, for which the parasite growth, % of DMSO control in experiment [1] was 10.8%. Besides, the parasite growth remaining, % of DMSO control (lower = more inhibition) in experiment [2] amounted to 9.23%. Besides, the parasite growth, % of control (lower = inhibition) in experiment [3] was determined as 25.1%. In experiment [4], this compound registered a growth, % of control of 5.43%.
